Calls of active or inactive are those of the source. Unless noted, no rule for the calls is given here.
Tests used:
[1] = compounds binding Alexa647 anti-His antibody – biochemical, small-molecule microarray, 635 nm fluorescence, artefact control for SMM control protein annotation, primary screen (AID 1128); conditions: higher = more signal;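 also: score merges feature fluorescence with signal-to-noise for each printed compound spot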
[2] = tested on: Human papillomavirus type 1a E7 protein (residues 1-88); experiment: HPV1a E7 small-molecule binders, primary screen, biochemical, small-molecule microarray, residues 1-88, 635 nm (AID 1129); conditions: small-molecule microarray binding, fluorescence 635 nm; higher = more signal
[3] = target: Focal adhesion kinase 1 (Homo sapiens) (UniProt Q05397); experiment: PTK2 protein binding on printed compound slides – biochemical, small-molecule microarray, 635/667 nm fluorescence, BSA, DTT, primary screen (AID 1130); conditions: 635 nm fluorescence, higher = more signal;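 also: composite of spot emission at 667 nm and signal to noise over triplicate slides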
Chain of Focal adhesion kinase 1 (Homo sapiens) (Q05397 whole entry, looked up): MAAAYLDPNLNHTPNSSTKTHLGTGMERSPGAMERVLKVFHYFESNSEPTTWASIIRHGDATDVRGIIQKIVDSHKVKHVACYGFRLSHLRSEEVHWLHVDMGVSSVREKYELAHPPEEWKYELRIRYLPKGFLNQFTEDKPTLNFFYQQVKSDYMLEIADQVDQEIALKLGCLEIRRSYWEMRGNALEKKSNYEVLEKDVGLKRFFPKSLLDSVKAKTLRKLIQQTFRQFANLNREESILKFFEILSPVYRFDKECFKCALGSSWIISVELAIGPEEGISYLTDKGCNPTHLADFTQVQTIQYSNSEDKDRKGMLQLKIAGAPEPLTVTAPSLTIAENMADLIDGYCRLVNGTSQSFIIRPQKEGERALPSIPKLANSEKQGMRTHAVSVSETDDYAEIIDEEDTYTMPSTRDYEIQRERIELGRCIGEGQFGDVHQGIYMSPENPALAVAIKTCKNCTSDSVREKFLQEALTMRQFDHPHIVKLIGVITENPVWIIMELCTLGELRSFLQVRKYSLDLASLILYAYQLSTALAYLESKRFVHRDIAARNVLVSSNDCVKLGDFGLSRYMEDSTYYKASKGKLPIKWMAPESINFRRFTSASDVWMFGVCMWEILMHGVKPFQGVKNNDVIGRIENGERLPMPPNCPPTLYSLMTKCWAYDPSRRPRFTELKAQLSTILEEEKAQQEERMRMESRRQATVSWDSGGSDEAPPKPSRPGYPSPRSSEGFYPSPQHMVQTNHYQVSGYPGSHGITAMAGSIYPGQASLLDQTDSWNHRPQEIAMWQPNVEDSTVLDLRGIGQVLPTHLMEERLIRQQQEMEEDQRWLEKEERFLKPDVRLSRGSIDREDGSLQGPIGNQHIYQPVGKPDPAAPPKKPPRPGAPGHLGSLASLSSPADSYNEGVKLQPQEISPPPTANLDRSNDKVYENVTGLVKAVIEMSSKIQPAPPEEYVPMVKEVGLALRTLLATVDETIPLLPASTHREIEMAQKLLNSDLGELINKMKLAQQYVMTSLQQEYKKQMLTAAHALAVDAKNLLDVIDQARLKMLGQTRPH

[4] = tested on: Fibrinogen (Alexa647-labelled); experiment: Alexa647-fibrinogen binding to printed small molecules – biochemical, small-molecule microarray, 635/667 nm fluorescence, artefact control for SMM control-protein annotation, profiling panel (AID 1131); conditions: fibrinogen-A647 binding fluorescence, higher = more signal;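 also: z-score merges 667 nm fluorescence with per-spot signal-to-noise over triplicate slides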
[5] = target: Follistatin (Homo sapiens) (UniProt P19883); experiment: FST protein binding to printed compounds – biochemical, small-molecule microarray, 635/667 nm fluorescence, primary screen (AID 1132); conditions: 635 nm fluorescence, higher = more signal
Chain of Follistatin (Homo sapiens) (P19883 whole entry, looked up): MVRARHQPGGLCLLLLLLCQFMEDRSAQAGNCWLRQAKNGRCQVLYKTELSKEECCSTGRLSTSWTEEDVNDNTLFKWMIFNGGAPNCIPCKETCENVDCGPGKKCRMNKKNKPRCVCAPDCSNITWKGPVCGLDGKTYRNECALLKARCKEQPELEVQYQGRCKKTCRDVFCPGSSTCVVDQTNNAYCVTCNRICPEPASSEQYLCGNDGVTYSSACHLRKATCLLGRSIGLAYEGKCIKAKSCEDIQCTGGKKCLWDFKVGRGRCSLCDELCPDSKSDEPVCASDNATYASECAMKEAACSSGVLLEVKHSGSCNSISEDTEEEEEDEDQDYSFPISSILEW

[6] = target: Fibroblast growth factor 2 (Homo sapiens) (UniProt P09038); experiment: basic fibroblast growth factor binding to printed compounds – biochemical, small-molecule microarray, 635/667 nm fluorescence, primary screen (AID 1133); conditions: FGF2, fluorescence 635/667, higher = more signal
Chain of Fibroblast growth factor 2 (Homo sapiens) (P09038 whole entry, looked up): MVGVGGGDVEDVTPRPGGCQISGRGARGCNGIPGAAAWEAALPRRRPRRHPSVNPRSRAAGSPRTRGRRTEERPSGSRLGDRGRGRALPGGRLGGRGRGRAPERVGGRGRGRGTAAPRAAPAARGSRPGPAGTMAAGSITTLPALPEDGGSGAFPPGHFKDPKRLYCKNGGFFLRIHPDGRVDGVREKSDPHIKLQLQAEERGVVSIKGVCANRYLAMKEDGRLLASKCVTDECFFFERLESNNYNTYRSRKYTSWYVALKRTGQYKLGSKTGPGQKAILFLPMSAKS

[7] = JC-1 mitochondrial potential readout, lung cancer cells – cell-based, A549, JC-1 fluorescence, basal, 24 h, 100 nL, profiling panel (AID 1138); conditions: higher = more signal;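 also: A549 lung adenocarcinoma cells under basal conditions with no added stimulus; test concentration not given here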
Lefty1 = Lefty1 protein binding to printed compounds – biochemical, small-molecule microarray, 635/667 nm fluorescence, primary screen (AID 1139); conditions: fluorescence 635/667, higher = more signal
[8] = tested on: wheat germ agglutinin (Triticum aestivum), Alexa647-labelled; experiment: Alexa647-WGA lectin binding to printed small molecules – biochemical, small-molecule microarray, 635/667 nm fluorescence, artefact control for SMM control-protein annotation, profiling panel (AID 1140); conditions: WGA-A647 binding, 635 nm fluorescence, higher = more signal;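 also: score merges 667 nm feature emission with signal to noise over triplicate slides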
[9] = target: Luciferin 4-monooxygenase (Photinus pyralis) (UniProt P08659); experiment: inhibition of purified Photinus pyralis luciferase – biochemical, luminescence, purified enzyme, 2006 set, primary screen (AID 1141); conditions: purified firefly luciferase, SteadyGlo luminescence, 30 min; higher = more signal, called active from +8 up or from −8 down;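 also: cell-free assay with purified firefly luciferase at 100 ng per well in PBS; test concentration not given here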
Chain of Luciferin 4-monooxygenase (Photinus pyralis) (P08659 whole entry, looked up): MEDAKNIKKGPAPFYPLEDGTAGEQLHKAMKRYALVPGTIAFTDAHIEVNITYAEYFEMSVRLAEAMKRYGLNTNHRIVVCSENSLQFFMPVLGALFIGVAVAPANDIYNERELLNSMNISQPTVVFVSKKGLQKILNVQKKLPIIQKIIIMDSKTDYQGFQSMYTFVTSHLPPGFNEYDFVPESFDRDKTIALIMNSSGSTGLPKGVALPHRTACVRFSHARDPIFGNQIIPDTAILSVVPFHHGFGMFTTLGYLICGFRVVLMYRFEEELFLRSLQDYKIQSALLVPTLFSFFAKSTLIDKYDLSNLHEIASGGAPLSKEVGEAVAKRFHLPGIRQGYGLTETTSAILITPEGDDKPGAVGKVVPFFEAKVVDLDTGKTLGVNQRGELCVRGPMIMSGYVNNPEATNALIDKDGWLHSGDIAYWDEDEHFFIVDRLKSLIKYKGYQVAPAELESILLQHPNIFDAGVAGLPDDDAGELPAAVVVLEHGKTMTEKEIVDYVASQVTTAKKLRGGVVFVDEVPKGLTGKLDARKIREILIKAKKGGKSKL

[10] = tested on: Wnt5a (protein binding on small-molecule microarray); experiment: small molecules binding Wnt5a protein – biophysical, small-molecule microarray, 635/667 nm fluorescence, primary screen (AID 1142); conditions: 635 nm fluorescence, higher = more signal;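 also: fluorescence read at 667 nm with signal to noise per printed feature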
[11] = ATP-based viability of Huh7 replicon cells – cell-based, CellTiter-Glo luminescence, basal, 48 h, cytotoxicity control for HCV replication inhibitor project, primary screen (AID 1143); conditions: higher = more signal, called active from +8 up or from −8 down;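 also: Huh7 hepatoma cells carrying a hepatitis C replication reporter with no stimulus; test concentration not given here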
[12] = Pseudomonas biofilm growth suppression – PAO1 strain, BacTiter-Glo luminescence, LB-PBS, primary screen (AID 1144); conditions: P. aeruginosa PAO1 biofilm, 12 h, higher = more signal
[13] = basal CRE-LacZ reporter activity in PC12 – cell-based, unstimulated, primary screen (AID 1145); conditions: no forskolin, luminescence, 4.5 h, higher = more signal, called active from +8 up or from −8 down
[14] = forskolin-driven CRE-LacZ activity in PC12 – cell-based, CRE-LacZ reporter, forskolin-stimulated, primary screen (AID 1146); conditions: luminescence, 4.5 h, higher = more signal, called active from +8 up or from −8 down;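 also: PC12 cells with 6xCRE LacZ reporter stimulated by forskolin 10 µM; beta-galactosidase reporter signal reflecting CREB driven transcription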
[15] = target: Streptavidin (Streptomyces avidinii) (UniProt P22629); experiment: compounds binding control protein streptavidin – biophysical, small-molecule microarray, 635/667 nm fluorescence, artefact control for SMM compound annotation, primary screen (AID 1147); conditions: higher = more signal;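 also: signal reflects streptavidin binding to arrayed compounds as a control protein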
Chain of Streptavidin (Streptomyces avidinii) (P22629 whole entry, looked up): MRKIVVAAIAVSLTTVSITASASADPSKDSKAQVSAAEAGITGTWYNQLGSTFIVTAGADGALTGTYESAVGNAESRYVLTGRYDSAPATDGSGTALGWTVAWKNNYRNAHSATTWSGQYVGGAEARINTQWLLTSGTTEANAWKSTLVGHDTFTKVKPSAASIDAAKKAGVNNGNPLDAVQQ

[16] = probe aInhba binding on compound microarray – biochemical, small-molecule microarray, 635/667 nm fluorescence, primary screen (AID 1148); conditions: higher = more signal;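 also: score merges 667nm spot fluorescence with signal-to-noise for antibody binding to printed compounds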
Torsin-1A (Homo sapiens) [17] = target: Torsin-1A (Homo sapiens) (UniProt O14656); experiment: TOR1A wild-type binding on microarray – cell lysate, small-molecule microarray, lysate, 635/667 nm, primary screen (AID 1149); conditions: COS7 hTOR1A-WT lysate, 635 nm fluorescence, higher = more signal
Chain of Torsin-1A (Homo sapiens) (O14656 whole entry, looked up): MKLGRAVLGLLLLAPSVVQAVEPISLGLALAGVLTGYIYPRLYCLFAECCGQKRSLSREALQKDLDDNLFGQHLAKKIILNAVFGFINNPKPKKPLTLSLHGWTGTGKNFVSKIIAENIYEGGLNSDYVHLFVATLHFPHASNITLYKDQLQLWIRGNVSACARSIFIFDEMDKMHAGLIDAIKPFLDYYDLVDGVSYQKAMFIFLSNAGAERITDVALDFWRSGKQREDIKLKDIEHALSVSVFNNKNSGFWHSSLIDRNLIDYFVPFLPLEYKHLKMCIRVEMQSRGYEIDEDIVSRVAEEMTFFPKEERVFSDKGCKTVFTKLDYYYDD

Torsin-1A (Homo sapiens) [18] = target: Torsin-1A (Homo sapiens) (UniProt O14656); experiment: torsin A mutant lysate binding on microarrays – cell lysate, small-molecule microarray, COS7 lysate, 635/667 nm fluorescence, primary screen (AID 1150); conditions: COS7 hTOR1A mutant lysate, 635 nm fluorescence, higher = more signal;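 also: score pools 667 nm emission and signal to noise measuring lysate protein binding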
[19] = tested on: Sonic hedgehog protein (Shh); experiment: Sonic hedgehog microarray binding compounds – biochemical, small-molecule microarray, 635/667 nm fluorescence, primary screen (AID 1151); conditions: 635 nm fluorescence, higher = more signal;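 also: Shh protein binding to compounds spotted on small-molecule microarray slides; score combines spot fluorescence intensity with signal-to-noise across triplicate slides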

| SMILES | composite z-score [1] | composite z-score [2] | composite z-score [3] | composite z-score [4] | composite z-score [5] | composite z-score [6] | z-score [7] | composite z-score (Lefty1) | composite z-score [8] | z-score [9] | composite z-score [10] | z-score [11] | z-score [12] | z-score [13] | z-score [14] | composite z-score [15] | composite z-score [16] | composite z-score (Torsin-1A (Homo sapiens) [17]) | composite z-score (Torsin-1A (Homo sapiens) [18]) | composite z-score [19] |
| --- | --- | --- | --- | --- | --- | --- | --- | --- | --- | --- | --- | --- | --- | --- | --- | --- | --- | --- | --- | --- |
| C=C(COC)C(=O)CC[C@@H](OC(=O)c1cccnc1)c1ccccc1OCCO | 2.06 | 0.284 | -0.54 | 0.555 | 0.974 | 1 | -0.0536 | 0.139 | 0.287 | -5.44 (inactive) | 0.125 | -3.79 (inactive) | 0.291 (inactive) | 19.7 (active) | 16.4 (active) | -0.126 | 0.0355 | 0.882 | 1.14 | 0.786 |
| O=C(N1CCOCC1)[C@@]1(CCS(=O)(=O)c2ccccc2)N=C(c2ccc(OCCCO)cc2)O[C@H]1c1ccccc1 | 3.23 | 1.25 | 0.919 | 1 | 1.25 | 0.162 | 0.584 | -0.415 | 1.29 | -0.0763 (inactive) | 0.465 | -1.48 (inactive) | 0.201 (inactive) | 0.0127 (inactive) | -0.0526 (inactive) | 2.39 | 0.3 | 0.411 | 0.767 | -0.514 |
| O=C1OCC=C[C@H]2OC34C=CCN(c5ccc6ccccc6c5)C(=O)[C@H]3N(CCCCCO)C(=O)[C@@H]4[C@@H]12 (stereo not given in full) | 0.0997 | -0.381 | 1.05 | -0.639 | -1.38 | -1.42 | -0.164 | -1.23 | 0.129 | -0.397 (inactive) | -0.137 | 0.234 (inactive) | 0.494 (inactive) | 0.724 (inactive) | 0.0532 (inactive) | -0.884 | -0.0963 | -1.92 | -1.41 | -0.968 |
| CN1C(=O)C2C=CC(C(O)c3ccc(F)cc3)N(NC(=O)OC(C)(C)C)C2C1=O (stereo not given) | 0.322 | 0.878 | 0.22 | 0.81 | 0.344 | -0.475 | -0.946 | 0.0813 | 0.381 | -0.507 (inactive) | 0.155 | -0.134 (inactive) | 0.193 (inactive) | 0.436 (inactive) | 0.84 (inactive) | 1.43 | 0.0705 | 0.0284 | -0.0455 | -0.761 |
| CCCC=C(CCC)[C@@H](NS(=O)(=O)c1cccc2cccnc12)c1ccc(-c2ccccc2)cc1 | 0.187 | 1.19 | 0.638 | 0.98 | 0.964 | 0.512 | 1.03 | 1.11 | 0.745 | 2.06 (inactive) | 0.702 | -1.52 (inactive) | 0.923 (inactive) | -0.379 (inactive) | 0.415 (inactive) | 1.42 | 0.475 | 0.274 | 0.371 | 0.632 |
| C=CCNC(=O)[C@H]1[C@@H]2C(=O)O[C@@H](c3ccccc3)[C@@H](c3ccccc3)N2[C@@H](c2ccc(O)cc2)[C@]12C(=O)N(C(=O)OCCOC)c1ccc(C#CCC(C(=O)OC)C(=O)OC)cc12 | 0.724 | 1.13 | 0.439 | 0.858 | 1.32 | 1.5 | -1.74 | 0.836 | 0.856 | 0.315 (inactive) | 0.027 | -2.96 (inactive) | 0.102 (inactive) | 0.0653 (inactive) | 0.141 (inactive) | 0.663 | -0.0221 | 0.757 | 0.283 | 1.75 |
| CC(C)CNC(=O)[C@@]1(C)c2ccccc2C(=O)N(Cc2cc(C(F)(F)F)cc(C(F)(F)F)c2)[C@H]1c1ccc(CO)cc1 | -0.738 | -0.391 | -0.342 | -1.03 | -0.117 | 0.0193 | 0.843 | 0.0325 | -0.356 | -0.0582 (inactive) | -0.445 | -3.12 (inactive) | 0.92 (inactive) | 0.414 (inactive) | -0.578 (inactive) | -0.366 | -0.0987 | -0.918 | -0.267 | -0.117 |
| COc1ccc([Si](C)(C)[C@H]2[C@H](CCO)O[C@@]3(C(=O)N(Cc4ccc(N5C(=O)c6ccccc6Oc6ccccc65)cc4)c4ccccc43)[C@@H]2C)cc1 | -0.486 | -0.76 | -0.266 | 0.348 | -1.14 | -0.968 | 1.26 | -0.865 | 0.0124 | -0.652 (inactive) | -0.154 | -5.43 (inactive) | -1.75 (inactive) | 0.222 (inactive) | -0.986 (inactive) | -0.446 | -0.0762 | -1.08 | -0.889 | 1.13 |
| C=C(CCCC)C(=O)CC[C@H](OC(C)=O)c1ccc(OCCO)cc1 | 1.45 | -0.957 | 0.0145 | 0.431 | -0.243 | -0.271 | 0.208 | 0.108 | 0.359 | -0.66 (inactive) | -0.624 | -7.16 (inactive) | -1.17 (inactive) | 5.09 (inactive) | -0.361 (inactive) | 0.519 | -0.308 | -0.822 | -0.514 | -0.0938 |
| COc1cc(CO)cc(I)c1O[C@H]1C=C(C(=O)NCCO)C[C@@H](NCC2CCCCC2)[C@@H]1O | 0.72 | 0.283 | 0.211 | 0.0646 | 0.521 | 0.566 | -0.0493 | 0.302 | 0.672 | 0.734 (inactive) | -0.042 | -0.731 (inactive) | -0.893 (inactive) | -0.0534 (inactive) | -0.269 (inactive) | 0.0581 | 0.0422 | -0.549 | -0.262 | -0.397 |
| CCCCC(=C=CC[C@H](O)c1ccc(OCCO)cc1)C[C@H](O)c1cc(Cl)cc(Cl)c1O | 0.323 | 0.606 | 0.0593 | 0.463 | 0.906 | 0.807 | 0.62 | 0.484 | 0.776 | -1.39 (inactive) | -0.223 | -0.849 (inactive) | -0.145 (inactive) | 7.85 (inactive) | -0.218 (inactive) | 0.315 | -0.15 | 0.296 | 0.51 | 0.646 |
| COc1cc(NN2C(C(O)C3CCCCC3)C=CC3C(=O)N(C)C(=O)C32)cc(OC)c1OC (stereo not given) | 0.901 | 1.23 | 1.97 | 1 | 0.954 | -0.0452 | 1.75 | -0.608 | 1.16 | -0.527 (inactive) | 0.265 | 0.187 (inactive) | 0.0648 (inactive) | -0.133 (inactive) | 0.454 (inactive) | 2.2 | 0.502 | -0.176 | 0.358 | -0.68 |

From PubChem BioAssay
